# Laboratory results reported in ChEMBL document CHEMBL3988442, “University of Dundee, Small-Polar-MMV Screening Library” (2021).
# For part of these data: Entries with a potency or affinity are not part of this list.
# Columns and labels:
# [1] = molecular target: T1, Methionyl-tRNA synthetase, putative (Leishmania donovani (strain BPK282A1)) (UniProt E9BF75); experiment: Leishmania donovani Methionine tRNA synthetase (LdMetRS):v7. Dose response assay; type: functional; set-up: conc 80 nM, time 150 minutes
# T1 sequence (whole entry): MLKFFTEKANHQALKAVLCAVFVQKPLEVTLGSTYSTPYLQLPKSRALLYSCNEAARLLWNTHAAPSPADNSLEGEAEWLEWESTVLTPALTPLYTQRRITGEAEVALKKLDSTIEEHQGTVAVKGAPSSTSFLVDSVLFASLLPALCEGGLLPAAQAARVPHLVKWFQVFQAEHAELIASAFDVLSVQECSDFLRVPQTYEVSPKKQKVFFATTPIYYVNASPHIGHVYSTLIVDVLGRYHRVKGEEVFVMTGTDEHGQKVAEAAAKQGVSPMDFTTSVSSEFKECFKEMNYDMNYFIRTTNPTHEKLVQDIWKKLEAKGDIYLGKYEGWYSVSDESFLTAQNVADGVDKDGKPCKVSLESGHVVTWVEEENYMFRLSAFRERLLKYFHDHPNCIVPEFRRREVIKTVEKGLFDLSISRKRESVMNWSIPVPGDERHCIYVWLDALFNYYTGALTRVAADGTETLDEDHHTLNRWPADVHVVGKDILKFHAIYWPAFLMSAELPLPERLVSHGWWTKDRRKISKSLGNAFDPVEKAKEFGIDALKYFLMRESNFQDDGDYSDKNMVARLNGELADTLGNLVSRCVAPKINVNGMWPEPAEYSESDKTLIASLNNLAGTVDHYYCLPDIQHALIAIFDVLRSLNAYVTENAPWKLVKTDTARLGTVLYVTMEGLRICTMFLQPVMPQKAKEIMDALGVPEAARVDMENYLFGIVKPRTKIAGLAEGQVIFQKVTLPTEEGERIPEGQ
# [2] = molecular target: Protein translocase subunit SecA (Escherichia coli (strain K12)) (UniProt P10408); experiment: Assay to Identify E. coli SecA ATPase Inhibitors; type: functional; set-up: scale not given: direction of the effect not stated beside the values; settings: 30 µM
# Sequence of Protein translocase subunit SecA (Escherichia coli (strain K12)) (P10408 whole entry): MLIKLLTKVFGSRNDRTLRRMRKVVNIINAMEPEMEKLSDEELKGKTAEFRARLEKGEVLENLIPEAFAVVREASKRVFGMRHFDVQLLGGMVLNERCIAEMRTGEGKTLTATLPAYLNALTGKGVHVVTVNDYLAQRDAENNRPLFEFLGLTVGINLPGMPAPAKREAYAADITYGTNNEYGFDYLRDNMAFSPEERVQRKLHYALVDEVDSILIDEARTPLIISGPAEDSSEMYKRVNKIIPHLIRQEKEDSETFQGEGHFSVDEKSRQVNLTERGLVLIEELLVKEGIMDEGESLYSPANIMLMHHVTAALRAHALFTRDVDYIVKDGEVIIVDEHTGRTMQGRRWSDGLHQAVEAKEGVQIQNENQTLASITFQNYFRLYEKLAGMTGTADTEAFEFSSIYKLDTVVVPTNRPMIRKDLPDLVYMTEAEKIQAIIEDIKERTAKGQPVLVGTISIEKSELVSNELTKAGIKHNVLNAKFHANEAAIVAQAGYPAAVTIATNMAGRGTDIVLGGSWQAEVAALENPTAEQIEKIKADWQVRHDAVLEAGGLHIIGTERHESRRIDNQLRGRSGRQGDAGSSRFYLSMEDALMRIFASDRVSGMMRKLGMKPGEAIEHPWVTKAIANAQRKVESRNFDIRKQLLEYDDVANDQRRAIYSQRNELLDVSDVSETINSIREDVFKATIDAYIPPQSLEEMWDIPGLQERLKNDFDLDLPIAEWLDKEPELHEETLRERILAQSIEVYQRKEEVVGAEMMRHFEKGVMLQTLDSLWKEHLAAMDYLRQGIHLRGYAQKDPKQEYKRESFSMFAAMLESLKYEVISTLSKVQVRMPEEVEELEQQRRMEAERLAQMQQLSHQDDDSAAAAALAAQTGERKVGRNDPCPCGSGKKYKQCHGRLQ
# [3] = molecular target: T2, Ubiquitin-activating enzyme e1, putative (Leishmania donovani (strain BPK282A1)) (UniProt E9BSI1); experiment: Leishmania donovani Ubiquitin Activating Enzyme (LdE1); type: functional; set-up: scale not given: direction of the effect not stated beside the values; settings: 30 µM
# T2 sequence (whole entry): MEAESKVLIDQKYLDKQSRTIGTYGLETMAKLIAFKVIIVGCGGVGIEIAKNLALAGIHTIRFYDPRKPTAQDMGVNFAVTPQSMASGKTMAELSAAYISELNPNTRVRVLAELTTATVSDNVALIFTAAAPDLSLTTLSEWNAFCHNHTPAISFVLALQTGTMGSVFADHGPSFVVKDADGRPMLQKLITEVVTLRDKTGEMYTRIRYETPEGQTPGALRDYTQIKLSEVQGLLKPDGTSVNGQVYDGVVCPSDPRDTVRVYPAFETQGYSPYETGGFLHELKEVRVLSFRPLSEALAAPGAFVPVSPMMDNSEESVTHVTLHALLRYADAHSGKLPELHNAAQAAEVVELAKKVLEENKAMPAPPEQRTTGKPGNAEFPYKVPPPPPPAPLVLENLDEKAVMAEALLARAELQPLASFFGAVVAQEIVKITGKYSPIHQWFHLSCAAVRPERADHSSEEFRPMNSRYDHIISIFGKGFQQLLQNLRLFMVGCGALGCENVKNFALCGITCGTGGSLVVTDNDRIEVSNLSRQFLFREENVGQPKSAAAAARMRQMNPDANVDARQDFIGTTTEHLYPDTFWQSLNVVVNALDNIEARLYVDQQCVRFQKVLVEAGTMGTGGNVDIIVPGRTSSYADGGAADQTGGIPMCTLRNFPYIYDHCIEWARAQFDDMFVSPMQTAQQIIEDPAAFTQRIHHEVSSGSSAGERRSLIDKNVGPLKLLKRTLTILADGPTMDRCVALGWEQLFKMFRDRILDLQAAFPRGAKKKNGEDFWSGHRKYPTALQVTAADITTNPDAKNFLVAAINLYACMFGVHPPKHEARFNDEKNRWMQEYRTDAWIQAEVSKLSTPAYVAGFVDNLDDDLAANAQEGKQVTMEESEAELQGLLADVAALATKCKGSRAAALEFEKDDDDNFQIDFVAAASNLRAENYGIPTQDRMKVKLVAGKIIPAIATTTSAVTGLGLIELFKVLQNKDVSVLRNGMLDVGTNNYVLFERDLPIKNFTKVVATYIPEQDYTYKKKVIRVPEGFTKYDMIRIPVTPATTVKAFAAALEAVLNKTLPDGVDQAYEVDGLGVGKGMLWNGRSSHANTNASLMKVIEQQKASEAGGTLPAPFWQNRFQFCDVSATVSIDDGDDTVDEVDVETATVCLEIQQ
# [4] = molecular target: AMP-activated protein kinase, AMPK (Homo sapiens) (UniProt P54646+O43741+P54619+Q9UGJ0+Q9Y478+Q13131+Q9UGI9); experiment: AMP-dependent Kinase enzyme assay. An in vitro enzyme assay that detects ADP turnover that is directly proportional to AMPK activity. This uses naive AMPK that is activated during the assay with MK-8722; type: functional; set-up: scale not given: direction of the effect not stated beside the values; settings: 30 µM
# [5] = molecular target: Sialic acid-binding Ig-like lectin 9 (Homo sapiens) (UniProt Q9Y336); experiment: Hs-Siglec9 ALPHAscreen SOP 20170721; set-up: scale not given: direction of the effect not stated beside the values; settings: 10 µM
# Sequence of Sialic acid-binding Ig-like lectin 9 (Homo sapiens) (Q9Y336 whole entry): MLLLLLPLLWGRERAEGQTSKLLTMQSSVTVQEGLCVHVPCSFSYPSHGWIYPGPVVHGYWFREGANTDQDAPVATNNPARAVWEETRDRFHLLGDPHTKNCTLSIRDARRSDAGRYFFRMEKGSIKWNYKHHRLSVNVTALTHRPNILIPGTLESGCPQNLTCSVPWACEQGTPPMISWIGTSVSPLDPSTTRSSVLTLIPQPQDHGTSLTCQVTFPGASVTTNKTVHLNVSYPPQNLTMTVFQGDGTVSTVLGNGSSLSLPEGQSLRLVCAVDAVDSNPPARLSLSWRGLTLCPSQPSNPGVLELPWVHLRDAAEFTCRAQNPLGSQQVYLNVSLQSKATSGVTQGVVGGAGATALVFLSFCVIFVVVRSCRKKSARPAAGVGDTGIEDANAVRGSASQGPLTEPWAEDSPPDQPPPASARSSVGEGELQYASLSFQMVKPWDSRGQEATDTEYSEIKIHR
# [6] = system: Trypanosoma cruzi; experiment: Trypanosoma cruzi phosphomannomutase and mannose-1-phosphate guanylyltransferase assay; type: functional; set-up: scale not given: direction of the effect not stated beside the values; settings: 10 µM
# [7] = molecular target: T3, Arginase-2, mitochondrial (Homo sapiens) (UniProt P78540); experiment: in vitro enzyme assay to detect the production of urea directly proportional to the activity of Arginase II; type: functional; set-up: scale not given: in the data most compounds retested in dose-response had high values; settings: 33.3 µM
# T3 sequence (whole entry): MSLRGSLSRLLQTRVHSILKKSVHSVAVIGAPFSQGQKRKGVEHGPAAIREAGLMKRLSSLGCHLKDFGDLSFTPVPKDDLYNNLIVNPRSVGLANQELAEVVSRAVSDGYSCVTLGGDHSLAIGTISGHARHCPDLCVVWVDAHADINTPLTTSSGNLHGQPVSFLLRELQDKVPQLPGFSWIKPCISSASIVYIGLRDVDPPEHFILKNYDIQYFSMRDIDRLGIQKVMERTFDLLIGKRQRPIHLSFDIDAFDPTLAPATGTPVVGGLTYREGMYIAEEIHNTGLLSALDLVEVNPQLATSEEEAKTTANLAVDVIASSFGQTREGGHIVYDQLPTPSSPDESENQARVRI
# [8] = molecular target: T4, Proteasome subunit beta (Trypanosoma cruzi) (UniProt O96673); experiment: Trypanosoma cruzi proteasome chymotrypsin-like activity (TcProtChymo) assay.; type: functional; set-up: scale not given: in the data most compounds retested in dose-response had high values; settings: 9.37 µM
# T4 sequence (whole entry): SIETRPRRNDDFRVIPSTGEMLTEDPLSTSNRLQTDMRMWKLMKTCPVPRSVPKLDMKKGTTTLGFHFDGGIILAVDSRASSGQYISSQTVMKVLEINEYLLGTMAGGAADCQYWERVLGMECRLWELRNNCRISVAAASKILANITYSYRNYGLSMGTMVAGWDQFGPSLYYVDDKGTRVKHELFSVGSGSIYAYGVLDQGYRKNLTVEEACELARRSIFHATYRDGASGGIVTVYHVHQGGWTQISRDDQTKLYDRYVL
# [9] = organism: Homo sapiens; experiment: To identify inhibition of the IFN signalling (Jak-Stat) pathway via expression of an eGFP reporter gene under the control of an IFN-stimulated response element (ISRE) containing MxA promoter.; type: functional; set-up: scale not given: direction of the effect not stated beside the values; settings: 30 µM
# [10] = molecular target: T5, Tyrosyl-tRNA synthetase, putative (Trypanosoma cruzi (strain CL Brener)) (UniProt Q4DSP6); experiment: Trypanosoma cruzi tyrosyl tRNA synthetase (TcYRS) _High Tyrosine SOP; type: functional; set-up: scale not given: in the data most compounds retested in dose-response had high values; settings: 30 µM
# T5 sequence (whole entry): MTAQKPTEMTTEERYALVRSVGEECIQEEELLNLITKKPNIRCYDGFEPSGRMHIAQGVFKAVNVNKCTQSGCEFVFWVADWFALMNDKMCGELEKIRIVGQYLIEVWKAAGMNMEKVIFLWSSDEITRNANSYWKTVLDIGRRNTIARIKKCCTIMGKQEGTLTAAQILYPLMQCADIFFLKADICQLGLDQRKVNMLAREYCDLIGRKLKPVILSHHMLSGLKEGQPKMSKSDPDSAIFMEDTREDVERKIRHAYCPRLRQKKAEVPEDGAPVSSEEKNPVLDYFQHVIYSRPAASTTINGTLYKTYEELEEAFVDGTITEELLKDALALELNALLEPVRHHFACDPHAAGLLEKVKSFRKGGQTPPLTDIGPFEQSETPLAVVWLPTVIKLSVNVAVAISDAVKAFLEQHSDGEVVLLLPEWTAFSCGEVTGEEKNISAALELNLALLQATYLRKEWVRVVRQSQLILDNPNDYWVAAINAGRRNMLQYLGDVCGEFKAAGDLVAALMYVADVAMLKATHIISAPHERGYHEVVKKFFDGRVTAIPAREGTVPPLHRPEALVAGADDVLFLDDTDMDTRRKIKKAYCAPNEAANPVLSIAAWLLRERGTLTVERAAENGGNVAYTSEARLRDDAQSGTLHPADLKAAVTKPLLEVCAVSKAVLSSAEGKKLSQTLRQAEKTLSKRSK
# [11] = molecular target: T5, Tyrosyl-tRNA synthetase, putative (Trypanosoma cruzi (strain CL Brener)); experiment: Trypanosoma cruzi tyrosyl tRNA synthetase (TcYRS) SOP; type: functional; set-up: scale not given: direction of the effect not stated beside the values; settings: 30 µM
# [12] = molecular target: Chromo domain-containing protein 1 (Saccharomyces cerevisiae (strain ATCC 204508 / S288c) (Baker's yeast)) (UniProt P32657); experiment: ScCHD-1 Enzyme Inhibition Assay; type: functional; set-up: scale not given: in the data most compounds retested in dose-response had high values; settings: 30 µM
# Sequence of Chromo domain-containing protein 1 (Saccharomyces cerevisiae (strain ATCC 204508 / S288c) (Baker's yeast)) (P32657 whole entry, the tested form may be a part): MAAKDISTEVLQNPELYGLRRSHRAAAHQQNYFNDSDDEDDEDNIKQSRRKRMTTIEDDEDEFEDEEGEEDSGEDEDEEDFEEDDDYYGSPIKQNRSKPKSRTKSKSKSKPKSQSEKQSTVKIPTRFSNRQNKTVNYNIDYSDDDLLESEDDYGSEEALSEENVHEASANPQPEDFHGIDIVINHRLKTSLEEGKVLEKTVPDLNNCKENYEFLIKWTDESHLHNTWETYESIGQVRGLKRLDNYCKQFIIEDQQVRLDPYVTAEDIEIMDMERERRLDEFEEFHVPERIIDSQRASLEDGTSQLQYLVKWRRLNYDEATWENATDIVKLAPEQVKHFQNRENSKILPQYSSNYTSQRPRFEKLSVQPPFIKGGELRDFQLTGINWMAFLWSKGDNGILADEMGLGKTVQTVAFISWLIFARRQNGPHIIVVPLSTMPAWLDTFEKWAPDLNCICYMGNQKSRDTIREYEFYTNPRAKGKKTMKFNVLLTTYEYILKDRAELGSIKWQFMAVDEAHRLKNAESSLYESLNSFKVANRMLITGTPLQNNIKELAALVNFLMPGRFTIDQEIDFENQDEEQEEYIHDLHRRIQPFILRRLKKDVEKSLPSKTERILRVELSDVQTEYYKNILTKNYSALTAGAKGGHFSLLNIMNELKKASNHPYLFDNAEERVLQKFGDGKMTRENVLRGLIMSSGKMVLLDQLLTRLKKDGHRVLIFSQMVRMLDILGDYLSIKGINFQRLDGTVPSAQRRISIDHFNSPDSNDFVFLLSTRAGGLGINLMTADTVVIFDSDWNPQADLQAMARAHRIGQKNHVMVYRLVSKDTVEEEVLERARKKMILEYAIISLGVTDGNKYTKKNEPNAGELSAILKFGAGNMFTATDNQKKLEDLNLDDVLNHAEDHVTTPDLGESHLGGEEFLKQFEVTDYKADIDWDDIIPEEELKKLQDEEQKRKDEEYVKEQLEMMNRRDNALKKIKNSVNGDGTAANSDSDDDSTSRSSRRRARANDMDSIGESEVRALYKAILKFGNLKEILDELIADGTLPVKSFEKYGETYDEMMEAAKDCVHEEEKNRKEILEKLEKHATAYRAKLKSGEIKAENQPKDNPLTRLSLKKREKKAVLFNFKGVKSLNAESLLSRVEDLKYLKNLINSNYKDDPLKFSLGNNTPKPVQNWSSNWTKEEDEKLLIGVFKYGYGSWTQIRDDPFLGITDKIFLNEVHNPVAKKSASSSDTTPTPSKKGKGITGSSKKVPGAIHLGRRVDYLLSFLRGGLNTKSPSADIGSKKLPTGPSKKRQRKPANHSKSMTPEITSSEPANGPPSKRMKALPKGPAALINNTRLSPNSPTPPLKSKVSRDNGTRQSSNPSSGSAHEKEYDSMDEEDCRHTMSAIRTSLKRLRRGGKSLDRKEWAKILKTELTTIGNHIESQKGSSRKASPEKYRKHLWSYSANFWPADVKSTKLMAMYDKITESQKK
compound,measurement,setting,value
O=C(CC1=CCCCC1)NCCc1csc(N2CCCC2)n1,PXC50,"[1]; BOTTOM 3.701535951, HILLSLOPE 1.30756587, MAX_EFFECT 71.01449275, TOP 100.0",4.26
same,PXC50,"[1]; BOTTOM -1.141810122, HILLSLOPE 1.921557011, MAX_EFFECT 84.15841584, TOP 100.0",4.32
same,PXC50,[1]; MAX_EFFECT 3.162055336,< 4
same,PXC50,[1]; MAX_EFFECT 8.571428571,< 4
same,PXC50,[1]; MAX_EFFECT 50.53763441,< 4
same,Percent Effect,[2],-6.52%
same,Percent Effect,[3],-5.33%
same,Percent Effect,[4],-0.418%
same,Percent Effect,[5],8.91%
same,Percent Effect,[6],15.9%
same,Percent Effect,[7],-1.56%
same,Percent Effect,[8],25.3%
same,Percent Effect,[9],-20.2%
same,Percent Effect,[10],23.5%
same,Percent Effect,[11],8.64%
same,Percent Effect,[12],33%
CCN(CCN(C)C)c1nc(CCN)nc2sc(C)c(C)c12,PXC50,"[1]; BOTTOM 1.153434253, HILLSLOPE 1.801290913, MAX_EFFECT 65.59139785, TOP 100.0",4.17
same,PXC50,"[1]; BOTTOM 3.323089956, HILLSLOPE 2.865245269, MAX_EFFECT 53.13531353, TOP 100.0",4.01
same,PXC50,"[1]; BOTTOM 7.056148009, HILLSLOPE 0.845689164, MAX_EFFECT 65.90909091, TOP 100.0",4.25
same,PXC50,"[1]; BOTTOM 9.733141468, HILLSLOPE 1.108067768, MAX_EFFECT 69.89795918, TOP 94.34728341",4.35
same,PXC50,"[1]; BOTTOM -2.908093481, HILLSLOPE 0.556623138, MAX_EFFECT 55.79710145, TOP 100.0",4.03
O=C(NCc1cnn2cccnc12)c1cccc(CC2CCNCC2)c1,PXC50,"[1]; BOTTOM 2.141206025, HILLSLOPE 1.62116593, MAX_EFFECT 62.52189142, TOP 100.0",4.14
same,PXC50,"[1]; BOTTOM 2.892347169, HILLSLOPE 1.976450586, MAX_EFFECT 93.87755102, TOP 100.0",4.43
same,PXC50,"[1]; BOTTOM 5.673984802, HILLSLOPE 1.822868055, MAX_EFFECT 90.57971014, TOP 100.0",4.44
same,Percent Effect,[4],2.98%
FC1(F)CCN(Cc2cccnc2)CC12CCN(c1ccccc1)C2 (stereo not given),PXC50,"[1]; BOTTOM -4.019199092, HILLSLOPE 0.87851595, MAX_EFFECT 63.88888889, TOP 104.3685566",4.25
same,PXC50,"[1]; BOTTOM -4.110370477, HILLSLOPE 0.854311737, MAX_EFFECT 59.79202773, TOP 100.0",4.27
same,PXC50,"[1]; BOTTOM -6.339797733, HILLSLOPE 0.853335904, MAX_EFFECT 59.06040268, TOP 100.0",4.22
same,PXC50,[1]; MAX_EFFECT 7.101727447,< 4
same,PXC50,[1]; MAX_EFFECT 13.23763955,< 4
